# Test results as given in PubChem BioAssay.
# Activity calls are given as the source filed them.
# How the values were obtained:
# [1] = tested on: XIP peptide (Xip251-270) binding; test: XIP fragment 251-270 binding compounds – biochemical, small-molecule microarray, fluorescence 635/667 nm, 0.1 µg/mL protein, primary screen (AID 1182); details: fluorescent protein binding, 635 nm, higher = more signal, called active from +8 up or from −8 down
# [2] = tested on: XIP peptide (Xip251-270); test: compounds binding XIP fragment 251-270 – biochemical, small-molecule microarray, fluorescence 635/667 nm, 0.5 µg/mL protein, primary screen (AID 1183); details: fluorescence 635 nm, higher = more signal
# [3] = blood-stage malaria parasite viability loss – strain 3D7, DAPI fluorescence, 100 nL, primary screen (AID 1184);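 further: parasites grown inside human red blood cells in medium with human serum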; details: P. falciparum 3D7 growth, 3 d, higher = more signal
# [4] = target: Homeobox protein Hox-A13 (Mus musculus) (UniProt Q62424); test: disruptors of Hoxa13 oligonucleotide interaction – biochemical, fluorescence polarization, labeled oligonucleotide, primary screen (AID 1185); details: Hoxa13:DNA binding, 15 min, higher = more signal, called active from +8 up or from −8 down
# Chain of Homeobox protein Hox-A13 (Mus musculus) (Q62424 whole entry, looked up): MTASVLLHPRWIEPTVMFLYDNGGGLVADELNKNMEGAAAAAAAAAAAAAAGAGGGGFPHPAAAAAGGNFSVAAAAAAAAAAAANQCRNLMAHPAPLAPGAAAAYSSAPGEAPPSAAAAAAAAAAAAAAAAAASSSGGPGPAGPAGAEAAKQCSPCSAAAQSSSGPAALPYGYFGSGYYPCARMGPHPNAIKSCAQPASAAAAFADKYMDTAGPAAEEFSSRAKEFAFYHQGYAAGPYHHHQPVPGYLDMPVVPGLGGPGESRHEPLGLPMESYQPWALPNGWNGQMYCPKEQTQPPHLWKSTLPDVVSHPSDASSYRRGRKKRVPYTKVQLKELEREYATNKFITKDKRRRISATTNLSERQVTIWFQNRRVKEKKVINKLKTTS
SMILES,composite z-score [1],composite z-score [2],z-score [3],z-score [4]
COC(=O)CC=C[C@@H](C)[C@@H](C=NOC(C)CN1CCCCc2nc(C)c(C)cc21)OC (some centres undefined),0.771 (inactive),0.444,1,-4.37 (inactive)
COc1ccc(OC[C@@H](CO)OC)cc1,0.617 (inactive),-0.317,1.62,-0.0261 (inactive)
CCOC(=O)CCN1C(=O)[C@H]2[C@H]3[C@H](O)[C@H](O)CC(=NO[C@@H]4O[C@H](CO)[C@@H](O)[C@H](O)[C@H]4O)[C@H]3CC[C@H]2C1=O,0.234 (inactive),0.405,0.209,-0.139 (inactive)
COC(=O)C(C(=O)OC)C1CCCC(=O)C1 (centres undefined),-0.0977 (inactive),0.237,-0.468,-0.243 (inactive)
CCOC(=O)[C@H](CC(C)C)NC(=O)CCC1CC(OC(=O)NCc2ccc3c(c2)OCO3)CC2(CCCC(COC(=O)NCCOc3ccccc3)O2)O1 (some centres undefined),0.24 (inactive),0.368,-1.87,-6.24 (inactive)
CC(C)CON=C1C[C@@H](O)[C@@H](O)[C@@H]2[C@@H]3C(=O)N(C(C)(C)C)C(=O)[C@@H]3CC[C@@H]12,0.0494 (inactive),-0.295,-1.62,-0.298 (inactive)
COC(=O)[C@@H]1CC[C@H](C)[C@@H](c2ccc(C)cc2)N1C(=O)c1ccc(C=NOC[C@H]2O[C@H](c3ccccc3)C=C[C@@H]2Oc2ccc(OC)cc2)cc1,0.176 (inactive),0.313,-1.14,-0.0628 (inactive)
C[C@H]1CC[C@@H](C(=O)O)N[C@@H]1c1ccc(C#Cc2ccccc2)cc1,-0.125 (inactive),0.601,-1.61,-2.16 (inactive)
CCOC(=O)[C@H](CC(C)C)NC(=O)CCC1CC(OC(=O)NCc2ccc3c(c2)OCO3)CC2(CCCC(COC(=O)NCCc3ccccc3OC)O2)O1 (some centres undefined),0.677 (inactive),0.622,-1.88,-3.78 (inactive)
CC(C)(C)N1C(=O)[C@H]2[C@@H]3C(=CC[C@H]2C1=O)C(=O)[C@H]1O[C@H]1[C@H]3O,0.139 (inactive),0.283,-2.38,-5.76 (inactive)
CCOC(=O)[C@H](CC(C)C)NC(=O)CCC1CC(OC(=O)NCCc2ccc(F)cc2)CC2(CCCC(COC(=O)NCc3cccc4ccccc34)O2)O1 (some centres undefined),-0.008 (inactive),0.24,-1.48,-5.81 (inactive)
CO[C@@H](C(C)C)[C@@H](C)C1OC(=O)CC1O (some centres undefined),0.51 (inactive),0.129,-1.69,0.186 (inactive)
CCCNC(=O)OC[C@H]1O[C@H](CCON=C[C@@H](NS(=O)(=O)c2ccc(C)cc2)[C@H](C)C=CCC(=O)OC)C=C[C@@H]1Oc1ccc(OC)cc1,-0.349 (inactive),-0.501,-0.862,-4.48 (inactive)
CCN1C(=O)[C@H]2[C@H]3[C@H](O)[C@H](O)CC(=NOCC=C(C)CCC=C(C)C)[C@@H]3CC[C@H]2C1=O,-0.544 (inactive),0.615,-0.298,-3.73 (inactive)
CON=C(C)CCN1CCc2nc(-c3ccccc3)c(-c3ccccc3)cc2C1,0.257 (inactive),0.41,-1.38,-2.53 (inactive)
O=C1[C@H]2[C@H]3[C@H](O)[C@H](O)CC(=NOCc4ccccc4)[C@H]3CC[C@H]2C(=O)N1C1CCCCC1,0.288 (inactive),0.714,-0.369,0.449 (inactive)
CCOC(=O)[C@H](Cc1ccccc1)NC(=O)CCC1CC(OC(=O)NCc2cccc3ccccc23)CC2(CCCC(COC(=O)NCCc3ccccc3OC)O2)O1 (some centres undefined),0.248 (inactive),0.374,-1.95,-0.95 (inactive)
CCOC(=O)CCN1C(=O)[C@H]2[C@@H]3C(=CC[C@H]2C1=O)C(=O)[C@H]1O[C@H]1[C@H]3O,-0.0103 (inactive),-0.465,-1.5,-4.11 (inactive)
O=C1C=C[C@@H](O)[C@@H]2[C@@H]3C(=O)N(Cc4ccc5c(c4)OCO5)C(=O)[C@@H]3CC[C@@H]12,-0.297 (inactive),0.228,-0.786,-0.416 (inactive)
COc1ccc(COC(=O)NN=C2C[C@@H](O)[C@@H](O)[C@@H]3[C@@H]4C(=O)N(C(C)(C)C)C(=O)[C@@H]4CC[C@@H]23)cc1,0.457 (inactive),0.48,0.553,-1.64 (inactive)
CCc1cc2c(nc1CC)CCN(CCC(C)=NOC[C@@H](C)[C@H](OCc1ccccc1)C(C)C)C2,-0.259 (inactive),-0.125,0.23,-3.53 (inactive)
COC(=O)[C@H](C)NC(=O)CCC1CC(OC(=O)NCCc2ccc(F)cc2)CC2(CCCC(COC(=O)NCC3CCCCC3)O2)O1 (some centres undefined),-0.0255 (inactive),0.526,-2.07,-2.56 (inactive)
CCN1C(=O)[C@H]2[C@H]3[C@H](O)[C@H](O)CC(=NNC(=O)OCc4ccccc4)[C@H]3CC[C@H]2C1=O,-0.249 (inactive),0.129,-0.114,-1.7 (inactive)

SMILES,composite z-score [1],composite z-score [2],z-score [3],z-score [4]
CC(C)=CCCC(C)=CCON=C1[C@H]2CCn3c(=O)n(-c4ccccc4)c(=O)n3[C@H]2[C@H](O)[C@@H]2O[C@H]12,0.246 (inactive),0.598,-2.23,-4.57 (inactive)
O=C1C=C[C@@H](O)[C@@H]2[C@@H]3C(=O)N(C4CCCCC4)C(=O)[C@@H]3CC[C@@H]12,0.386 (inactive),0.178,0.307,-0.431 (inactive)
COCOc1ccc(Br)cc1C(=O)C=Cc1ccc2c(c1)OCO2,0.268 (inactive),0.627,-1.42,-0.353 (inactive)
O=C1C=C[C@@H](O)[C@@H]2[C@@H]3C(=O)N(Cc4ccccc4)C(=O)[C@@H]3CC[C@@H]12,0.771 (inactive),-0.0049,-0.0141,0.291 (inactive)
COC(=O)[C@H](C)NC(=O)CCC1CC(OC(=O)NCCc2ccc(F)cc2)CC2(CCCC(COC(=O)NCCc3ccccc3OC)O2)O1 (some centres undefined),0.784 (inactive),0.341,-1.26,-6.13 (inactive)
CCOC(=O)[C@H](CC(C)C)NC(=O)CCC1CC(OC(=O)NCCc2ccc(F)cc2)CC2(CCCC(COC(=O)NCc3cccc(C(F)(F)F)c3)O2)O1 (some centres undefined),-0.0296 (inactive),0.575,-0.748,-6.52 (inactive)
COc1ccc(OC[C@@H]2CC3[C@@H](c4ccc(Br)cc4)[C@H](C)CC[C@H]3C(=O)O2)cc1 (some centres undefined),-0.0755 (inactive),0.659,0.163,0.109 (inactive)
OC[C@H]1O[C@H](C#Cc2ccccc2)C=C[C@@H]1O,0.0849 (inactive),-0.105,0.223,-2.53 (inactive)
CC(=O)OC[C@H]1O[C@H](CC=NOC(C)CN2CCCCc3nc(C)c(C)cc32)C=C[C@@H]1OC(C)=O (some centres undefined),0.231 (inactive),0.646,-0.445,-3.74 (inactive)
COC(=O)[C@H](C)NC(=O)CCC1CC(OC(=O)NCc2cccc3ccccc23)CC2(CCCC(COC(=O)NCCCN3CCCC3=O)O2)O1 (some centres undefined),1.17 (inactive),0.582,-0.529,-3.27 (inactive)
C[C@H]1CC[C@H]2C(=O)OC(COc3ccc(C(C)(C)C)cc3)CN2[C@@H]1c1ccc(Br)cc1 (some centres undefined),0.0819 (inactive),0.3,1.52,-3.32 (inactive)
O=C1C2=CC[C@H]3C(=O)N(C4CCCCC4)C(=O)[C@H]3[C@H]2[C@H](O)[C@@H]2O[C@H]12,0.381 (inactive),-0.274,-1.98,-5.22 (inactive)
COc1ccc(-c2cnnc(CCCn3ccnc3-c3ccccc3)n2)cc1,0.0584 (inactive),0.492,-0.964,-3.52 (inactive)
CCN1C(=O)[C@H]2[C@H]3[C@H](O)[C@H](O)CC(=NNC(=O)OCc4ccccc4)[C@@H]3CC[C@H]2C1=O,-0.425 (inactive),-0.0369,1.14,-0.144 (inactive)
COC(=O)[C@H](C)NC(=O)CCC1CC(OC(=O)NCc2ccc3c(c2)OCO3)CC2(CCCC(COC(=O)NCc3ccccc3)O2)O1 (some centres undefined),0.361 (inactive),0.554,-1.75,-2.47 (inactive)
COC(=O)[C@@H]1CC[C@H](C)[C@@H](c2ccc(Br)cc2)N1C[C@@H](O)CN=[N+]=[N-],-0.193 (inactive),-0.03,-0.877,-3.81 (inactive)
CCN1C(C)=C(C(=O)OC)[C@@H](c2ccccc2)N2C(=O)[C@](O)(C(=O)OC)CC(C(C)=O)=C12,0.181 (inactive),-0.218,0.752,0.334 (inactive)
COC(=O)[C@@H]1CC[C@H](C)[C@@H](c2ccc(C)cc2)N1C(=O)c1ccc(C=NOC[C@@H](O)[C@H]2O[C@@H]3OC(C)(C)O[C@@H]3[C@H]2O)cc1,0.102 (inactive),0.228,-0.209,-6.03 (inactive)
CCOC(=O)[C@H](Cc1ccccc1)NC(=O)CCC1CC(OC(=O)NCc2cccc3ccccc23)CC2(CCCC(COC(=O)NCC3CCCCC3)O2)O1 (some centres undefined),1.98 (inactive),0.357,-1.69,-3.1 (inactive)
COC(=O)[C@H](C)NC(=O)CCC1CC(OC(=O)NCc2cccc3ccccc23)CC2(CCCC(COC(=O)NCCc3ccccc3OC)O2)O1 (some centres undefined),-0.0645 (inactive),0.384,-1.47,-4.27 (inactive)
COC(=O)[C@H](C)NC(=O)CC=C[C@@H](C)[C@@H]1C=C[C@H](O)[C@@H](CO)O1,0.672 (inactive),0.0241,-1.66,-0.56 (inactive)
C[C@H]1C=CCC(=O)OC[C@H](C)C(=O)N2CCC[C@H]2C(=O)OC1,0.23 (inactive),0.476,0.878,-0.266 (inactive)
CO[C@@H]1C=CCC(=O)N[C@@H](C)C(=O)OC[C@@H](NS(=O)(=O)c2ccc(C)cc2)[C@H](C)C=CCC(=O)OC[C@H]1C,-0.778 (inactive),0.247,0.251,-1.06 (inactive)
